The panel holds about 79,000 compounds, 15% with a hit somewhere; the sample as a whole holds those more often. Activity calls are given as the source filed them. Rule as the data show it: active = growth inhibition above about 70%; inactive = the rest.

The assay can be described thus: NCI Yeast Anticancer Drug Screen. Data for the mlh1 rad18 strain (AID 175). The following applies: S. cerevisiae mlh1 rad18 strain growth inhibition; at 50.0 µM; active compounds read high. In a few lines: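 Test agents were incubated with a yeast strain of defined genotype (DNA damage repair defect). Inhibition of growth was derived by comparison with vehicle-exposed cultures.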
Turning to `Cc1cc(O)oc(=O)c1`, the growth inhibition is -4.85% (inactive). On to `CCCCCCCCC1C(CCCCCCCC(=O)OC)C2(Cl)C(Cl)=C(Cl)C1(Cl)C2(Cl)Cl` (stereo not given), for which the growth inhibition was 14.3% (inactive).

In the case of `CCOC(=O)C(=CNc1cccc(Cl)c1)C(=O)OCC`, the growth inhibition is -19.9% (inactive). `COc1cc(C2C(C(=O)Nc3ccccc3C)=C(C)NC(C)=C2C(=O)Nc2ccccc2C)ccc1O`: the growth inhibition is -9.95% (inactive). For `O=C(COc1ccc2c(=O)cc(-c3ccc(Cl)cc3)oc2c1)N1CCN(c2ccccc2)CC1`, the growth inhibition is 10.9% (inactive). Regarding `O=C(Cc1nc2ccc(C(=O)c3ccccc3)cc2[nH]c1=O)C(=O)Nc1nc2ccccc2[nH]1`, the growth inhibition was 9.5% (inactive). In the case of `O=C(OCC1OC(OCc2ccccc2)C(OC(=O)c2ccccc2)C1OC(=O)c1ccccc1)c1ccccc1` (stereo not given) it was -24.1% (inactive); in that of `NC1=C(O)C(=O)C(c2ccccc2)O1` (stereo not given), 2.5% (inactive); in that of `N#CCc1cn(-c2ccccc2)nn1`, -25.2% (inactive). Regarding `CC(C)=NNC(=S)NC12CC3CC(CC(C3)C1)C2`, the growth inhibition was 35% (inactive). For the molecule `CONCc1ccc(C(=O)NC(C)C)cc1`, the growth inhibition is -11.8% (inactive).

On to `NC(=O)OC1CCN(c2cccc(Cl)c2)C1` (stereo not given), for which the growth inhibition is 1.75% (inactive).

With `O=C(O)CCn1cnc2c(=S)nc[nH]c21`, the growth inhibition is -16.5% (inactive).

`CCCCCc1ccccn1`: the growth inhibition is -11.2% (inactive).

For `CC(COC(=O)c1ccc(N)cc1)NC1CCCCC1` (stereo not given), the growth inhibition was -16.6% (inactive). Take `COc1ccc(CC(=O)NCCc2ccc(OC)c(OC)c2OC)cc1`: the growth inhibition is -32.8% (inactive).

As to `C[C@@H](C1CCC2C3C(=CC(=O)[C@@]21C)[C@H](C)[C@]1(CCC(=O)O1)C1OC31)[C@H]1C[C@]2(C)O[C@@](C)(O1)OC2(C)C` (stereo not given in full), the growth inhibition was 9.15% (inactive). In the case of `Nc1cc(=S)nc(N)[nH]1`, the growth inhibition is 28.9% (inactive). Consider `COC(=O)Nc1nc2c(OC)c(OC)c(OC)cc2[nH]1`, for which the growth inhibition was -17.1% (inactive). Regarding `CCc1ccc(NS(=O)(=O)c2ccc3ccccc3c2)cc1`, the growth inhibition was 96.4% (active).

As for `N#CC(C(=N/NC(N)=S)/C(=N/NC(N)=S)C(C#N)c1ccc(Cl)cc1)c1ccc(Cl)cc1` (stereo not given), the growth inhibition was -13.1% (inactive).

As to `NC1=NC=NCN1c1ccc(N)cc1`, the growth inhibition is 5.7% (inactive). Turning to `CCOC(=O)C1=CC2CCOC2O1` (stereo not given), the growth inhibition is 5.5% (inactive). Turning to `COc1cc(CNC(=S)CCCCCCCCCCC(C)C)ccc1O`, the growth inhibition is -21.4% (inactive). Turning to `CNCCCCCCNc1cc(OC)cc2cccnc12`, the growth inhibition is 58.8% (inactive). In the case of `Cc1nn(C(=O)c2ccncc2)c2c1C(c1cccc([N+](=O)[O-])c1)SC(N)=N2` (stereo not given) it was -28.2% (inactive). The value for `CCN(CC)CC(=N)N(CC)c1ccccc1` was 28.5% (inactive); that for `Cc1c2cnccc2c(C)c2c1c1ccccc1n2CCNCc1ccccc1` was 66.7% (inactive); that for `O=C(/C=C/c1ccccc1)c1cccc([N+](=O)[O-])c1` was 4.4% (inactive).

Regarding `O=C(O)CC(CC(=O)O)c1ccc(F)cc1`, the growth inhibition was -8.5% (inactive).

Turning to `CCCc1nnnn1C12CC3CC(CC(C3)C1)C2`, the growth inhibition was 28.1% (inactive). With `Cc1cc(-c2ccccc2)n(C(C(=O)c2ccccc2)c2ccccc2)n1` (stereo not given), the growth inhibition is -15.2% (inactive). With `CC(=O)OCc1ccc(Cl)cc1Cl`, the growth inhibition is -12.2% (inactive). The value for `[N-]=[N+]=Nc1cc(-c2ccccc2)nc2cc3c(cc12)OCO3` was -7.2% (inactive); that for `O=S(=O)(NCCNS(=O)(=O)c1ccccc1)c1ccccc1` was 4% (inactive); that for `N#C/C1=C(\N)CCSSSC1` was -0.2% (inactive). On to `c1ccc(CCN=C2c3ccccc3-n3cccc32)nc1`, for which the growth inhibition was 16.4% (inactive). Turning to `O=C1CSC(c2ccccc2)N1O` (stereo not given), the growth inhibition was -7.7% (inactive). For `CC(=O)OCC1OC(SC2=NC(=O)/C(=C/c3ccccc3)S2)C(OC(C)=O)C(OC(C)=O)C1OC(C)=O` (stereo not given), the growth inhibition is 43.8% (inactive). Take `CC1(C)CC(=O)C2(C)C(C1O)C2C1C2C(O)C(C)(C)CC(=O)C21C` (stereo not given): the growth inhibition was -16.1% (inactive).
